Data published in PubChem BioAssay (NCI).
About 83,000 compounds went through this panel and 20% of them were active in at least one assay; those are over-represented in the sample as a whole.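 Each cell line was grown in a 96-well plate and treated with one concentration of compound for 48 hours. Values below 10 were considered active.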 Activity calls are given as the source filed them.

Columns and labels:
Assay in all cases: NCI-60 one-dose screen, 48 h (100 = growth as untreated, 0 = no growth, -100 = all killed)
Conditions in all cases: 10 µM unless noted
[1] = tested on: T-47D breast
[2] = tested on: BT-549 breast
[3] = tested on: MDA-MB-435 melanoma
[4] = tested on: SW-620 colon
[5] = tested on: MCF7 breast
[6] = tested on: HCT-116 colon
[7] = tested on: HCC-2998 colon
[8] = tested on: KM12 colon

Measured: growth

COc1ccc(Oc2ccc(/C=N/NC(=O)CSc3nc4ccccc4c(=O)n3-c3ccc(Cl)cc3)cc2)cc1
inactive: [1] 37.8% | [2] 89.4% | [3] 87.7% | [4] 44.4% | [5] 49.3% | [6] 13.3% | [7] 83.3% | [8] 77.2%

CNC1CCc2c(sc(NC(=O)c3ccc(C(C)(C)C)cc3)c2C(N)=O)C1 (stereo not drawn)
inactive: [1] 53.6% | [2] 74.7% | [3] 45.2% | [7] 28.6% | [8] 10%
active: [4] -53.5% | [5] -34.2% | [6] 3.12%

Cn1ccnc1C(=O)/C=C/c1ccc(CNC(=O)c2ccc(Cl)cc2)cc1
active: [4] 9.22% | [6] -1.09% | [8] 9.07%
inactive: [1] 34% | [2] 16.5% | [3] 22.6% | [5] 10.5% | [7] 13.1%

O=C1[C@H]2Cc3c([nH]c4ccccc34)[C@@H](c3ccc(Br)cc3)N2C(=O)CN1C1CCN(CC2CCCCC2)CC1
active: [2] -3.47% | [3] -88% | [4] -83.4% | [5] -99.1% | [6] -93.2% | [7] -98.8% | [8] -90.1%
inactive: [1] 44.7%

COc1cc(Cn2cc3c(c2)-c2onc(CN4CCCC4)c2CC3)cc(OC)c1OC
inactive: [1] 76.1% | [2] 93.2% | [3] 96.4% | [4] 104% | [5] 80.6% | [6] 95.9% | [7] 106% | [8] 90.3%

COc1ccc(NC(=O)CSc2nnc(-c3ccc4nc(-c5ccc(OC)c(OC)c5)[nH]c4c3)o2)cc1OC
inactive: [1] 90.3% | [2] 90.7% | [3] 102% | [4] 105% | [5] 91.9% | [6] 98.1% | [7] 111% | [8] 101%

O=S(=O)(NCCCNc1nccc(-c2[nH]c(-c3ccccc3)nc2-c2ccc(Cl)c(O)c2)n1)c1cccc(F)c1
inactive: [1] 49.9% | [2] 59.7% | [3] 21.5% | [4] 92.5% | [5] 55.3% | [6] 35.4% | [7] 101% | [8] 60.5%

Cc1ccc(C2=Nn3c(nnc3-c3ccccc3)SC2)cc1
active: [3] -22.2%
inactive: [1] 29.2% | [2] 22.5% | [4] 13.3% | [5] 16.4% | [6] 17.7% | [7] 39.9% | [8] 36.4%

Cc1ccc(CSc2nc(-c3ccc(Cl)cc3)c(C#N)c(N3CCOCC3)n2)cc1
inactive: [1] 79% | [2] 115% | [3] 94.8% | [4] 96% | [5] 88.6% | [6] 90% | [7] 104% | [8] 96.5%

CS(=O)(=O)Nc1cc(-c2ccc3ncc(C#N)c(NCc4ccccc4F)c3c2)cnc1Cl
active: [1] 3.78% | [2] -8.8% | [3] 6.84% | [4] 8.38% | [5] 4.76% | [6] 4.1% | [7] -1.68%
inactive: [8] 11.5%

Cc1ccc(C2=NN(C)C(=O)C3(CCCC3)C2)cc1
inactive: [1] 102% | [2] 117% | [3] 107% | [4] 103% | [5] 89.8% | [6] 104% | [7] 110% | [8] 104%

CCOc1ccc(NC2=C(Cl)C(=O)c3nc(C)ccc3C2=O)cc1
active: [1] -43.8% | [3] -83.7% | [4] -55.3% | [5] -67% | [6] -83.6% | [7] -55.7%
inactive: [2] 46.5% | [8] 57.4%

O=C1CC(=O)N2CSCN(C(c3ccccc3)c3nc4ncncc4[nH]3)C2=N1 (stereo not drawn)
inactive: [1] 98.8% | [2] 105% | [3] 107% | [4] 102% | [5] 93.9% | [6] 105% | [7] 99.4% | [8] 103%

Cc1ccc(-n2c(/C=C3\C(=O)Nc4ccccc43)ccc2CO)cc1
active: [3] -10.3%
inactive: [1] 77.4% | [2] 66.6% | [4] 43.3% | [5] 34.5% | [6] 52.8% | [7] 95.7% | [8] 18.8%

O=C(NNc1nc2cc(F)c(F)cc2n2cccc12)c1cnccn1
inactive: [1] 13.6% | [2] 43.7% | [3] 37.1% | [4] 27.4% | [5] 14% | [6] 17.5% | [7] 40.9% | [8] 22.3%

CCCn1cnc2c(c1=N)C(c1ccc(Cl)cc1)c1sc3c(C)cccc3c1O2 (stereo not drawn)
active: [3] -40% | [6] 9.34%
inactive: [1] 45.9% | [2] 18% | [4] 25.8% | [5] 17.4% | [7] 15.3% | [8] 10.9%
